# Screens from PubChem.
# H9c2 protect: protects H9c2 cardiomyocytes from peroxide injury; H2O2 injury protection, ATPLite, 2 h; protection from H2O2 cell death, % at 20 µM; actives 0.63% (n = 360,000);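 active means compounds giving at least 50% protection of heart cells from peroxide-induced death in the single-dose screen, raw or plate-pattern-corrected value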;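 further: 0% = DMSO wells with peroxide and 100% = DMSO wells without peroxide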
# PfG6PD inh: PfG6PD (Plasmodium falciparum) enzyme inhibition | PfGluPho enzyme, NADPH resazurin-diaphorase fluorescence | inhibition, % at 20 µM | actives 0.78% (n = 350,000) | AID 504690;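 active means inhibition reaching at least a set limit at 20 µM in the primary screen, cut at about 59% in these data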;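 further: 0% = DMSO wells with substrate and 100% = DMSO wells lacking glucose-6-phosphate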
# aDG glyco up: alpha-DG glycosylation activation; Pro5-aDG cells, alpha-DG glycosylation AlphaScreen (IIH6); 0% Pro5, 100% B10-LARGE cell signal; activation, % at 10 µM; actives 0.22% (n = 360,000); AID 624168;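 active means activation of at least 8% versus controls, or a plate z-score of at least 8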;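 further: Pro5 are CHO cells carrying HIG-tagged alpha-DG that lacks glycosylation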
# CRFR2-BP antag: CRF-BP/CRF-R2 complex antagonism; HEK293 CRF-R2/CRF-BP, CRF-induced calcium fluorescence; inhibition, % at 11.8 µM; actives 0.59% (n = 350,000); AID 588475;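 active means inhibition of the ligand-induced calcium signal above about 50% at the single tested concentration, limit read from the data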
# CRFR2-BP ag: agonists of human CRF-binding protein/CRF-R2 receptor complex; actives 0.46% (n = 350,000); activation, % at 13.2 µM; HEK293 CRF-R2/CRF-BP, calcium dye fluorescence (FLIPR); percent of saturating CRF peptide response;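 active means activation of at least 50%, plus an integration ratio under a set limit after plate pattern correction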;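 further: plate controls were neutral control wells without compound for no effect and CRF at EC100 for full effect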
# FAS TE block: FAS thioesterase (human) inhibition; P49327; recombinant FAS-TE, OMFH fluorogenic substrate, fluorescence endpoint; inhibition, % at 15 µM; actives 0.67% (n = 360,000);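 active means compounds whose normalised, plate-corrected inhibition of enzyme fluorescence in the single-dose primary screen is 50% or more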;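 further: 0% = DMSO with enzyme and 100% = substrate without enzyme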
# The depositor's hits bear a star; x = no result shown. Most compounds without a hit are left out; they make up all but 3.2% or so of the library.
SMILES,H9c2 protect,PfG6PD inh,aDG glyco up,CRFR2-BP antag,CRFR2-BP ag,FAS TE block
O=C(CC(c1ccccc1)c1ccccc1O)NCc1ccccc1Cl (stereo unspecified),0,-16,0,67*,-11,2
COc1ccccc1-n1c(SCC(N)=O)nnc1-c1ccc(S(=O)(=O)N2CCCCC2)cc1,0,6,0,-89,62*,-9
CCOc1ccc(C(=O)Nc2ccc(S(=O)(=O)Nc3nccc(C)n3)cc2)cc1OCC,-4,-1,0,-16,0,-4
Cc1ccccc1OCC(=O)OCC(=O)NC12CC3CC(CC(C3)C1)C2,-2,-3,0,-3,-2,-5
O=C(NCCc1csc(-c2ccccc2)n1)c1c(F)cccc1Cl,4,-15,0,88*,-1,2
Cc1cc2[nH]c3c(c[n+](C)c4ccccc34)c2cc1C,-16,55,-1,-6,-1,-4
NC(=S)N=Nc1c(O)cc(O)c2[nH]c(=O)ccc12,-8,93*,0,15,-3,1
O=C(N/N=C/c1ccc([N+](=O)[O-])s1)C(O)c1ccccc1 (stereo unspecified),-16,20,11*,17,-1,-7
COc1ccc(NC(=O)CN(C)C(=O)CCCc2nc3ccccc3c(=O)[nH]2)cc1,31,13,0,-6,1,-5
COc1ccc(C2CC(c3cccs3)n3nc(N)nc3N2)cc1 (stereo unspecified),62*,22,0,-7,-3,-6
Cc1ccc(-c2cc(C(=O)OCC(=O)NC3CC3)c3ccccc3n2)cc1,-7,-2,0,-2,1,9
COc1ccc(-c2cnc3c(NC=O)cc(-c4cccc(NS(C)(=O)=O)c4)cn23)cc1OC,105*,x,0,x,x,10
S=c1[nH]c(-c2ccccc2)cn1/N=C/c1ccc(Br)cc1,6,29,1,-17,0,13
COc1ccc2nc3cc(Cl)ccc3c(Nc3cc(CN4CCCC4)c(O)c(CN4CCCC4)c3)c2n1,50*,x,0,x,x,-3
COc1ccc(-c2cc(C(=O)N3CCCCCC3)c3ccccc3n2)cc1OC,0,-8,0,1,-1,-1
CC(C)(C)OC(=O)NCc1ccc(NC(=O)c2nc[nH]c2C(=O)NCCCCCCNC(=O)c2[nH]cnc2C(=O)Nc2ccc(CNC(=O)OC(C)(C)C)cc2)cc1,51*,-1,0,7,2,2
Cc1cccc(C(=O)NC(=S)NCc2ccccc2)c1,-3,-4,0,-2,2,30
O=C(NN1C(=O)CSC1=S)c1cccnc1,-9,-2,0,77*,-2,-3
CC(=O)Oc1cccc(N2C(=O)C3C4C=CC(C4)C3C2=O)c1 (stereo unspecified),-2,-2,0,7,-2,-5
O=C(COC(=O)c1ccc(S(=O)(=O)NCc2ccco2)cc1)Nc1ccc(OC(F)F)cc1,-2,-3,0,-4,0,6
CCn1c(=O)c(C(=O)NC(C)c2ccccc2)c(O)c2ccccc21 (stereo unspecified),55*,-22,0,8,8,8
Cc1c(-c2ccccc2)nc2ccccc2c1C(=O)Nc1ccncc1,-1,-7,0,-15,0,-2
CC(C)CN=Cc1c(O)c([N+](=O)[O-])cc2oc3c(c12)CCCC3,95*,9,0,13,1,20
CC(=O)Nc1cccc(N/C(N)=N/c2nc(C)cc(C)n2)c1,2,-3,0,13,-1,-11
CC1(C)Cc2c(C#N)c(NCC3CCCO3)nc(-c3ccco3)c2CO1 (stereo unspecified),-2,20,0,104*,1,-6
SMILES,H9c2 protect,PfG6PD inh,aDG glyco up,CRFR2-BP antag,CRFR2-BP ag,FAS TE block
COc1cccc2c(=O)n(CC(=O)N3CCc4ccccc43)ccc12,-3,14,0,-55,72*,-2
Oc1[nH]c2ccccc2c1N=Nc1ccc(F)cc1,-4,5,0,-59,62*,-159
CC(/C=C1\SC(=S)N(NS(=O)(=O)c2ccccc2)C1=O)=C\c1ccccc1,-1,-2,0,93*,-2,23
CC(C)[C@H]1COCCS(=O)(=O)N1Cc1ccccc1-c1ccccc1,-9,18,0,-8,-1,14
O=C(N/N=C/c1ccc(F)cc1)c1cc[n+]([O-])cc1,-3,-9,0,7,0,-2
CCOC(=O)COc1cc2c3c(c(=O)oc2cc1C)CCCC3,-14,-35,0,5,0,4
CCc1cc2ccc(C)cc2nc1SCC(=O)Nc1cc(OC)c(OC)cc1C(=O)O,21,-38,0,39,1,-2
CCc1oc2ccccc2c1C(=O)c1cc(Br)c(O)c(Br)c1,-28,-26,0,55*,0,17
Cc1cc(-c2cccs2)c2c(N)c(C(=O)c3ccc4c(c3)OCO4)sc2n1,-2,21,1,-197,109*,-11
COc1ccc(NCc2n[nH]c(=O)c3ccccc23)cc1,76*,19,0,0,0,-6
Cn1c(SCC(=O)N2CCOCC2)nc2c(c1=O)SCC2,3,3,0,7,0,-3
Cc1ccc(C)n1NC(=O)c1ccccc1[N+](=O)[O-],-4,6,0,-19,1,-2
Cc1nn(C)c(C(=O)NNC(=S)NCC(C)C)c1Cl,2,4,0,-17,1,-11
Cc1cccc(C(C)C)c1-n1nnnc1-c1ccccc1,-10,50,0,54*,-5,14
COc1ccccc1-[n+]1c(C)cc(/C=C2\Sc3ccccc3N2C)cc1C,-16,43,1,-169,175*,-26
CN1C(=O)C2(N=c3ccccc3=N2)c2ccccc21,11,-20,0,68*,0,0
COc1cc(/C=C2\SC(=S)N(CCC(=O)Nc3cccc(O)c3)C2=O)cc(OC)c1OC,67*,-4,0,13,10,13
CCOc1cc2c(cc1/C=C/c1noc(C)c1[N+](=O)[O-])OC(C)C2 (stereo unspecified),-5,-32,0,-218,193*,-21
Cc1ccc(C)c(OCC(=O)Nc2ccc(S(=O)(=O)Nc3onc(C)c3C)cc2)c1,8,-24,0,1,1,-3
CCCNC(=O)c1ccc2c(c1)nc(C)n2-c1cccc(Cl)c1,-7,-8,0,5,0,-1
O=C(Cn1[nH]c(=O)c2ccccc2c1=O)OCC(=O)N(Cc1ccccc1)Cc1ccccc1,106*,8,0,-17,1,11
CC1CN(S(=O)(=O)c2ccc(C(=O)N3CCc4ccccc43)cc2)CC(C)O1 (stereo unspecified),-10,0,0,110*,0,0
O=C(NCCCN1CCOCC1)C(c1ccccc1)c1ccccc1,6,-17,0,7,1,-5
